Assay [1] is described as follows: Nuclear factor erythroid 2-related factor 2/antioxidant responsive element (Nrf2/ARE) small molecule agonists: qHTS cell viability counter screen in human keratinocytes (AID 1919968; active = well fitted curve in the direction sought with a large enough effect in the repeat runs; an effect the other way counts as inactive or inconclusive; note: nearly all actives have a fitted effect of over 55% in size; note: potency is the fitted concentration of half-maximal effect). An outline of the steps:
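Cells of the KeratinoSens line were plated at 1,500 per well and left for 5 h before compound transfer from DMSO stocks. After a 23 h incubation (37 C, 5% CO2), CellTiter-Fluor was added. Signal was taken as fluorescence intensity 1 h later.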

The nature of assay [2]: Nuclear factor erythroid 2-related factor 2/antioxidant responsive element (Nrf2/ARE) small molecule agonists: luciferase reporter gene qHTS assay in human keratinocytes (AID 1919969; note: nearly all actives have a fitted effect of over 35% in size; note: potency is the fitted concentration of half-maximal effect). (In general: A reporter such as luciferase makes a cellular process visible.)
The target of assay [3] is Gonadotropin-releasing hormone receptor (Homo sapiens) (UniProt P30968). Put plainly: Human gonadotropin-releasing hormone receptor (GnRHR) small molecule agonists, calcium flux assay in GnRHR-HEK293 cells (AID 1920063). Note: nearly all actives have a fitted effect of over 35% in size. Note: potency is the fitted concentration of half-maximal effect. An outline of the steps:
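Compounds dissolved in DMSO are pin-transferred onto dye-loaded GnRHR-HEK293 cells, which were seeded 18 h before at 37 C/5% CO2. Calcium signal is read as fluorescence intensity at 1 s intervals for 3 min.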
Background: Calcium flux is commonly read through the fluorescence of an indicator in the cells.

A short description of assay [4]: p53 small molecule agonists, cell-based qHTS assay with human liver microsomes (AID 1963577).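 Note: p53 response element beta-lactamase reporter cells with liver microsomes plus NADPH.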 The gist of the method: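 Reporter activation was measured by LiveBLAzer fluorescence intensity in p53RE-bla cells, which had been exposed to compounds for 16 h at 37 C alongside 0.5 mg/mL human liver microsomes and 0.5 mg/mL NADPH (final concentrations).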
On the technique in general: qHTS replaces the single test concentration by a dilution series.

Assay [5] in a line: p53 small molecule agonists, cell-based qHTS assay with rat liver microsomes (AID 1963578). The gist of the method:
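Compound in DMSO added to p53RE-bla cells 5 h post-plating; rat microsomes/NADPH 0.5 mg/mL final; 16 h, 37 C; LiveBLAzer 2 h RT.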

A short description of assay [6]: p53 small molecule agonists, cell-based qHTS assay with human liver microsomes: qHTS cell viability counter screen (AID 1963579). Note: nearly all actives have a fitted effect of over 45% in size. The gist of the method:
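HLM-supplemented (0.5 mg/mL final) and NADPH-supplemented (0.5 mg/mL final) p53RE-bla cultures, 4,000 cells per well, were dosed with compounds in DMSO for 16 h at 37 C; luminescent ATP detection (CellTiter-Glo, 30 min, room temperature) quantified surviving cells.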

Assay [7] is described as follows: p53 small molecule agonists, cell-based qHTS assay with rat liver microsomes: qHTS cell viability counter screen (AID 1963580). Note: nearly all actives have a fitted effect of over 45% in size. The gist of the method: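 Counter screen for cytotoxicity under metabolic activation: rat liver microsomes and NADPH, 0.5 mg/mL final each, added with compounds to p53RE-bla HCT-116 cells; 16 h at 37 C, then ATP luminescence read.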
Assay [8] in a line: p53 small molecule agonists, cell-based qHTS assay: qHTS cell viability counter screen (AID 1963581). Note: nearly all actives have a fitted effect of over 45% in size. Note: potency is the fitted concentration of half-maximal effect. An outline of the steps:
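ATP content measured by luminescence in HCT-116 p53RE-bla cells treated 16 h at 37 C, same wells as the reporter screen.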

A short description of assay [9]: p53 small molecule agonists, cell-based qHTS assay (AID 1963582; active = well fitted activation curve with a large enough effect in the signal ratio in the repeat runs, not every such curve was filed as active; the % refers to the signal ratio). The gist of the method:
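16 h compound exposure (37 C) of p53 response element–bla cells, preceded by 5 h recovery at 37 C/5% CO2; read-out via LiveBLAzer B/G FRET substrate, 2 h RT, fluorescence intensity.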

In assay [10] the target is 5-hydroxytryptamine receptor 2A (Homo sapiens) (UniProt P28223). Put plainly: 5-hydroxytryptamine receptor 2A (HTR2A) small molecule antagonists, cell-based qHTS assay (AID 1963586). Note: nearly all actives have a fitted effect of over 45% in size. The gist of the method:
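CHO cells stably expressing human HTR2A were plated for 18 h at 37 C, then loaded with calcium dye for 1 h. Compounds were preincubated 5 min at room temperature before DOI (4 nM solution) was added. Kinetic fluorescence was read for 3 min.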

The target is the same in assay [11]. Put plainly: 5-hydroxytryptamine receptor 2A (HTR2A) small molecule agonists, cell-based qHTS assay (AID 1963587). Note: nearly all actives have a fitted effect of over 30% in size. An outline of the steps: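 HTR2A-CHO cells, plated 18 h at 37 C/5% CO2, dye-loaded 1 h at 37 C; compounds in DMSO added by pin tool (agonist mode). Intracellular calcium flux read as kinetic fluorescence on FDSS over 2 min at 1 s intervals.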
Assay [12] has as its target Muscarinic acetylcholine receptor M1 (Homo sapiens) (UniProt P11229). Put plainly: Cholinergic receptor muscarinic 1 (CHRM1) small molecule antagonists, cell-based qHTS assay (AID 1963588). Note: nearly all actives have a fitted effect of over 40% in size. The gist of the method: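 Compounds were tested at 15 concentrations in three independent runs. Dye-loaded CHRM1-CHO cells were exposed 5 min at room temperature before stimulation by acetylcholine added at 50nM. Intracellular calcium was read kinetically on FDSS for 3 min.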

For assay [13] the target is unchanged. Put plainly: Cholinergic receptor muscarinic 1 (CHRM1) small molecule agonists, cell-based qHTS assay (AID 1963589). Note: nearly all actives have a fitted effect of over 35% in size. The gist of the method: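 Homogeneous fluorescence calcium flux, agonist mode. Human M1-expressing CHO cells; compound dosed at 15 concentrations, three independent runs; signal sampled every 1 sec.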
Assay [14] can be described thus: cAMP Responsive Elements (CRE) small molecule agonists, cell-based qHTS assay (AID 1963590). The gist of the method: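 HEK 293T cells stably bearing CRE-bla were plated at 2,000 cells per well and rested 18 h. Compounds, positive controls or DMSO were added for 3 h at 37 C. LiveBLAzer B/G substrate was then loaded for 2 h at room temperature.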
A short description of assay [15]: cAMP Responsive Elements (CRE) small molecule antagonists, cell-based qHTS assay (AID 1963591; active = well fitted inhibition curve with a large enough effect in the signal ratio in the repeat runs, not every such curve was filed as active; the % refers to the signal ratio; note: potency is the fitted concentration of half-maximal effect). The gist of the method:
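First, CRE-bla HEK293T cells settled 18 h at 37 C. Next, compound and 0.25 uM final NKH477 were applied for 3 h. Last, LiveBLAzer B/G substrate was loaded for 2 h at room temperature.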

The target of assay [16] is Beta-2 adrenergic receptor (Homo sapiens) (UniProt P07550). In words: Adrenergic beta2 receptor (ADRB2) small molecule antagonists, cell-based qHTS assay (AID 1963592). Note: series mostly up to about 92 µM; nearly all actives have a fitted effect of over 50% in size. An outline of the steps:
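Assay format: CHO-ADRB2 cells, 18-20hr seeding at 37C/5% CO2, then compound plus 1nM isoproterenol agonist mix for 0.5hr RT. Homogeneous time-resolved fluorescence cAMP detection after 1hr, expressed as 665/615 nm ratio.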

In assay [17] the target is D(2) dopamine receptor (Homo sapiens) (UniProt P14416). In words: Dopamine D2 receptor (DRD2) small molecule agonists, cell-based qHTS assay (AID 1963594). Note: nearly all actives have a fitted effect of over 35% in size. The gist of the method: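 HEK293 cells stably expressing DRD2 were cultured 24 h at 37 C, then given Ro20-1724 (0.1 mM final) and compounds for 10 min at room temperature. NKH477 (200nM) was then added for 30 min. cAMP was read by HTRF.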

The target is the same in assay [18]. Put plainly: Dopamine D2 receptor (DRD2) small molecule antagonists, cell-based qHTS assay (AID 1963595; active = well fitted inhibition curve with a large enough effect in the signal ratio in the repeat runs, with a control signal flat; the % refers to the signal ratio; note: potency is the fitted concentration of half-maximal effect). An outline of the steps:
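Human DRD2 antagonist qHTS measuring cAMP by HTRF. The cells are exposed to compound for 10 min, then to NKH477 (200 nM) and quinpirole (12 nM) for 30 min at RT, with Ro20-1724 (0.1 mM) present throughout.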

Assay [19] has as its target KiSS-1 receptor (Homo sapiens) (UniProt Q969F8). In words: Human kisspeptin (KISS1R) small molecule agonists, calcium flux assay in KISS1R-HEK293 cells (AID 1920064; active = well fitted curve in the direction sought with a large enough effect in the repeat runs; an effect the other way counts as inactive or inconclusive). The gist of the method: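 Cell line: HEK293, stable human KISS1R. Dye loading 1 h at 37 C after 18 h culture. Read: kinetic fluorescence, 480/540 nm, 3 min at 1 s intervals.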
A short description of assay [20]: G protein-coupled receptor (GPCR) small molecule agonists, calcium flux assay: HEK293 wild type cell line counter screen (AID 1920065). The gist of the method:
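Tox21 10K compounds, 15 concentrations each in triplicate, pin-transferred in DMSO onto dye-loaded cells; kinetic read at 480/540 nm for 3 min, 1 s intervals.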

Values without a mark were called inactive. Inconclusive results are not listed. Calls of active or inactive are those of the source. Unless noted, calls come from the whole dose curve.

For 8 molecules, Potency and outcome results are on record in PubChem BioAssay (Tox21).

Chain of 5-hydroxytryptamine receptor 2A (Homo sapiens) (P28223 whole entry, looked up): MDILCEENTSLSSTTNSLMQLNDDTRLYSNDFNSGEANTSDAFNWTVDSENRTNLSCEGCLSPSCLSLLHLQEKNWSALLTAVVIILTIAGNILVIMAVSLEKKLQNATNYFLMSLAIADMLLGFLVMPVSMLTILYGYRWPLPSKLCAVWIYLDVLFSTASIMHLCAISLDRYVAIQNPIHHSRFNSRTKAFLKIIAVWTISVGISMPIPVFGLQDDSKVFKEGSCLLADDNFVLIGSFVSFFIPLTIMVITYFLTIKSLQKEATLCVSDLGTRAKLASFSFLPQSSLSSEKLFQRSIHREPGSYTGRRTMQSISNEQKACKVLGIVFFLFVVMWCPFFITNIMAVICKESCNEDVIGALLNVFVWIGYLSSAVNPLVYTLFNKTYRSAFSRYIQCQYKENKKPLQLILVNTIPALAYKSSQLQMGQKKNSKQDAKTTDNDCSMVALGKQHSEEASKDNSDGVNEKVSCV
Chain of Muscarinic acetylcholine receptor M1 (Homo sapiens) (P11229 whole entry, looked up): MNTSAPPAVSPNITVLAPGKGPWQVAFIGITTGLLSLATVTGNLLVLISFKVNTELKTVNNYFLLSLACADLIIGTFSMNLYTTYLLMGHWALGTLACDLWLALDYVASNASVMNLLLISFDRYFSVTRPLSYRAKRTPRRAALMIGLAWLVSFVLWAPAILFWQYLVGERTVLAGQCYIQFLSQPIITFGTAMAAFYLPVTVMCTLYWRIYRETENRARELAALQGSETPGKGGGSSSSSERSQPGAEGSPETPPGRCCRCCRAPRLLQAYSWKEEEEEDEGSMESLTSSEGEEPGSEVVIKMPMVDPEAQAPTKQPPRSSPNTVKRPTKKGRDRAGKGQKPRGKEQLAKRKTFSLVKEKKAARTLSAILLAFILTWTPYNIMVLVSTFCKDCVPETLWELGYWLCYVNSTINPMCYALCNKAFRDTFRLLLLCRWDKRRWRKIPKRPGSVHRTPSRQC
Chain of D(2) dopamine receptor (Homo sapiens) (P14416 whole entry, looked up): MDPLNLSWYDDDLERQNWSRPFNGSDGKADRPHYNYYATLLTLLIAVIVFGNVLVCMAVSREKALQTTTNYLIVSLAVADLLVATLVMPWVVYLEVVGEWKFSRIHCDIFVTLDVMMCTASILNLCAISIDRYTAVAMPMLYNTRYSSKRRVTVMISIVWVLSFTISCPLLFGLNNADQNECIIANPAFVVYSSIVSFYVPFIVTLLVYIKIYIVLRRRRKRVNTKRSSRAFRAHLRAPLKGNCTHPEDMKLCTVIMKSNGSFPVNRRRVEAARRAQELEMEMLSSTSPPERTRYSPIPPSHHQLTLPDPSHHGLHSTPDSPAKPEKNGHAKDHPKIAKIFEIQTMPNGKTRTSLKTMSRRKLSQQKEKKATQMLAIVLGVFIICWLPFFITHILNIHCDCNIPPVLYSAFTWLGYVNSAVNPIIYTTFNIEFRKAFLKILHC
Chain of Gonadotropin-releasing hormone receptor (Homo sapiens) (P30968 whole entry, looked up): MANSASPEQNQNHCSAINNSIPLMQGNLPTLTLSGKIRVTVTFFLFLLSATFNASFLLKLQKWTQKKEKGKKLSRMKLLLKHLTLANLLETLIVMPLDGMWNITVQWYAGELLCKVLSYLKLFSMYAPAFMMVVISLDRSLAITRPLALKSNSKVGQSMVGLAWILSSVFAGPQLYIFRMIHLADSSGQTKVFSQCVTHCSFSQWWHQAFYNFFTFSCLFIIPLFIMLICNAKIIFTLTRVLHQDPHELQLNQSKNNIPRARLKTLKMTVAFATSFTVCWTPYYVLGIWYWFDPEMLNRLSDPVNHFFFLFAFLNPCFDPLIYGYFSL
Chain of Beta-2 adrenergic receptor (Homo sapiens) (P07550 whole entry, looked up): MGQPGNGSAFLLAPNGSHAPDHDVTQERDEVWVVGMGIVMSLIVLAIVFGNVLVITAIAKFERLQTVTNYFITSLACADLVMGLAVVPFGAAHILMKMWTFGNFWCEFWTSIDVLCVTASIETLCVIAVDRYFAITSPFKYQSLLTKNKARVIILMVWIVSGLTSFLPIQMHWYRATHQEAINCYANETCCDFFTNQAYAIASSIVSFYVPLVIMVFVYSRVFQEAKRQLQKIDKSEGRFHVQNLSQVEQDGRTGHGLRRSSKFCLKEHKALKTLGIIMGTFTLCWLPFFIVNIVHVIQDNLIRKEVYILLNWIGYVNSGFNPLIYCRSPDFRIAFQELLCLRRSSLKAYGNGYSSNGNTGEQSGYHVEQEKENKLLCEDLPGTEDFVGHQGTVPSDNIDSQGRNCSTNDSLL
Chain of KiSS-1 receptor (Homo sapiens) (Q969F8 whole entry, looked up): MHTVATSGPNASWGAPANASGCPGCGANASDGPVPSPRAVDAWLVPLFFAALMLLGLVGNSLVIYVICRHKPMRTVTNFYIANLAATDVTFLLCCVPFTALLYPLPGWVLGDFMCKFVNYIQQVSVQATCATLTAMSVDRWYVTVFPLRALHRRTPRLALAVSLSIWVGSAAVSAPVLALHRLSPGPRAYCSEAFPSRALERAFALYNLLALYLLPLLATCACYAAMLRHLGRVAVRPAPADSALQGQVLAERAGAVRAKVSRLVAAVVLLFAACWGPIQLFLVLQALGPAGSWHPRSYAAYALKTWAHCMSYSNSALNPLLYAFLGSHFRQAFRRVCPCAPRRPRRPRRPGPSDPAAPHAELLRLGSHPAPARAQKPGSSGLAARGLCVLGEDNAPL

`CC(=O)c1ccc(C(C)=O)cc1`: the Potency entry in assay [1], in [2], in assay [3], in assay [4], in [5] and in assay [6] was “inactive” throughout. The Potency result in [7], in [8], in assay [9], in assay [10], in [11] and in [12] was “inactive” each time. The Potency entry in [13], in assay [14], in assay [15], in [16], in assay [17] and in assay [18] was “inactive” in each case.

On to `COc1cc(-c2ccc(N=C=O)c(OC)c2)ccc1N=C=O`, for which the Potency result in assay [1], in assay [2], in assay [4], in assay [5], in [6] and in assay [7] was “inactive” each time. For the same molecule, the Potency result in assay [8], in assay [9], in assay [10], in assay [11], in assay [12] and in assay [13] was “inactive” in each case. Besides, the Potency entry in assay [14], in assay [15], in [16], in assay [17] and in assay [18] was “inactive” throughout. Moreover, the result in assay [19] and in assay [20] was inactive.

Regarding `CC(C)(C)NCC(O)c1cc(O)cc(O)c1` (configuration not stated), the Potency result in [1], in assay [2], in assay [4], in assay [5], in assay [6] and in assay [8] was “inactive” throughout. The Potency result in assay [9], in assay [15] and in assay [17] was “inactive” in each case. In addition, the figures for the Potency in [3] and in assay [18] were 0.268 µM (active) and 10.6 µM (active), respectively. Besides, the result in [20] was inactive.

For the molecule `CCN(Cc1c(F)cccc1Cl)c1c([N+](=O)[O-])cc(C(F)(F)F)cc1[N+](=O)[O-]`, the Potency entry in assay [1], in [3], in [4], in [5], in assay [6] and in [7] was “inactive” in each case. For the same molecule, the Potency entry in assay [9], in [10], in assay [11], in assay [12], in [13] and in assay [15] was “inactive” each time. The Potency result in [16], in [17] and in assay [18] was “inactive” each time. Besides, the Potency in assay [2] is 15.4 µM (active); in assay [8], 25.7 µM (active).

For `CN1C(=O)N(c2ccccc2Br)Cc2cnc(Nc3ccc4c(c3)OCC(CO)O4)nc21` (configuration not stated), the Potency in [1] is 54.5 µM (active); in [15], 57 µM (active). In addition, the Potency result in assay [2], in assay [3], in [4], in assay [6], in [7] and in [10] was “inactive” throughout. Moreover, the Potency entry in assay [11], in assay [12], in assay [13] and in assay [17] was “inactive” each time. Besides, the result in [20] was inactive.

As to `CCCOC(=O)c1ccc(C(=O)OCCC)nc1`, the Potency entry in assay [1], in [2], in [3], in [4], in assay [5] and in [6] was “inactive” in each case. Moreover, the Potency result in [7], in assay [8], in assay [11], in [12], in [13] and in [16] was “inactive” throughout. Further, the Potency entry in [17] is “inactive”.

On to `Cc1ccc2oc(CN(Cc3ccccc3)C(=O)Nc3c(F)cc(F)cc3F)c(-c3ccc(Cl)cc3)c2c1`, for which the Potency entry in assay [1], in [2], in [3], in assay [4], in [5] and in assay [6] was “inactive” each time. The Potency result in [8], in [10], in assay [11], in assay [15], in [16] and in assay [17] was “inactive” each time. Moreover, the Potency result in [18] is “inactive”. Besides, the result in assay [20] was inactive.

With `COc1cc2nc(Cl)nc(N)c2cc1OC`, the Potency entry in assay [1], in assay [2], in [3], in assay [5], in assay [6] and in assay [7] was “inactive” each time. For the same molecule, the Potency result in assay [8], in assay [9], in assay [10], in assay [11], in assay [12] and in [13] was “inactive” in each case. The Potency result in assay [15], in assay [16] and in assay [18] was “inactive” in each case. The result in assay [20] was inactive.
